Measurements published in the supplement of paper PMC11732987, “Enantioselective OTUD7B fragment discovery through chemoproteomics screening and high-throughput optimisation” (Communications Chemistry, 2025).

How the values were obtained:
Assay in all cases: log2 ratio of Biotin-Ahx-Ub-VS probe labelling (fragment/DMSO); higher = less target engagement (more negative = stronger competition), active = hit call of the paper (q ≤ 0.05, log2 ratio ≤ -1)
Settings in all cases: compound concentration: 200 uM; treatment time: 3 h
[1] = biological target: T1, USP42 (UniProt Q9H9J4)
T1 sequence (whole entry): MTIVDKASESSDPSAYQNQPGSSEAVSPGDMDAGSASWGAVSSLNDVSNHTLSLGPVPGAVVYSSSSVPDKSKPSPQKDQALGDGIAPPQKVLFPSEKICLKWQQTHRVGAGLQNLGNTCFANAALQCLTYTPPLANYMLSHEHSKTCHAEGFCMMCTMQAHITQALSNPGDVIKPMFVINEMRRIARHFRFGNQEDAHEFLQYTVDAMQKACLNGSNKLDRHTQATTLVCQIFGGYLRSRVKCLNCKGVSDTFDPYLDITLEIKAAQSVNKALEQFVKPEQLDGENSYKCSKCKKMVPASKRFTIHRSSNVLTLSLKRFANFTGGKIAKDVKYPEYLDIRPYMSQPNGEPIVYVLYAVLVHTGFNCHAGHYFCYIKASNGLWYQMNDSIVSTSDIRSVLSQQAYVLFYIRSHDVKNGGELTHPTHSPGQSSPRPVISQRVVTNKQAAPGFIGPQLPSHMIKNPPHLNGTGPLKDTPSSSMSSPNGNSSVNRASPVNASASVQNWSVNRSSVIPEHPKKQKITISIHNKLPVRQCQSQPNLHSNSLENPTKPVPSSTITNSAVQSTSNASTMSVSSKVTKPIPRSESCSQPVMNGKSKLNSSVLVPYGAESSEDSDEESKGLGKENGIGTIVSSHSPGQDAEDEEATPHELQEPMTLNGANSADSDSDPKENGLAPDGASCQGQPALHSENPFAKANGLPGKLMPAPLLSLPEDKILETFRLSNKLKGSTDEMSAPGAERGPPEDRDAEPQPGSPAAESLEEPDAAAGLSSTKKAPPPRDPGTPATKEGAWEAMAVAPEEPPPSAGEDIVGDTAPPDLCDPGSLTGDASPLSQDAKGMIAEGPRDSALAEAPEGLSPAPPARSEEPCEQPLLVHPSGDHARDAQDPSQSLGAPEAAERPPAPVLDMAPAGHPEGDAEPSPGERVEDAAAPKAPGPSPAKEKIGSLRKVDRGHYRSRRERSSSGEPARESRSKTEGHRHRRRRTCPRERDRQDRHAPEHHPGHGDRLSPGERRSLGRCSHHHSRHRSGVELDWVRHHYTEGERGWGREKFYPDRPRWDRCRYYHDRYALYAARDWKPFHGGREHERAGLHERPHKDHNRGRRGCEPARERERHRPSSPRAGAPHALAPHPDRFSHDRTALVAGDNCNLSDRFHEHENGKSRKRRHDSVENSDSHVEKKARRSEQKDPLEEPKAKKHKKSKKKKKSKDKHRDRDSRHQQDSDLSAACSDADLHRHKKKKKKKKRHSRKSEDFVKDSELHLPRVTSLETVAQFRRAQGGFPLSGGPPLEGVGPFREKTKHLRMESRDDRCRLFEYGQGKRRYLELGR
Procedure, shortened: (§1)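 The table lists average log2 ratios of fragment over vehicle, from an unpaired t-test on global-median-normalised Spectronaut label-free quantities. Proteins with ≥2 unique peptides were used. Samples were HEK293T lysate (495 µg) treated in triplicate with fragment at 200 µM or vehicle for 3 h, then with Biotin-Ahx-Ub-VS (0.5 µM final) for 1 h, with labelled DUBs NeutrAvidin-enriched and run by diaPASEF LC-MS/MS.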

[2] = biological target: USP46 (UniProt P62068)
Sequence of USP46 (P62068 whole entry): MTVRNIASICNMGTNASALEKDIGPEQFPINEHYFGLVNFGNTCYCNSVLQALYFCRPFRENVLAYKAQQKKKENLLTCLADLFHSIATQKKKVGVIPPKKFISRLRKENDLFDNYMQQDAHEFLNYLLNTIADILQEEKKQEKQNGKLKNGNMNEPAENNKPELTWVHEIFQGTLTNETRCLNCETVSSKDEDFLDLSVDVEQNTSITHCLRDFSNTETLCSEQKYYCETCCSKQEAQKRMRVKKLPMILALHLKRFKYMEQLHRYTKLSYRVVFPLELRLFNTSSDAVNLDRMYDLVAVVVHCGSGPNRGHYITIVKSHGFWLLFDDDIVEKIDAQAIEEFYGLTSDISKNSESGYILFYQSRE
Procedure, shortened: as §1

[3] = biological target: T2, USP47 (UniProt Q96K76)
T2 sequence (whole entry): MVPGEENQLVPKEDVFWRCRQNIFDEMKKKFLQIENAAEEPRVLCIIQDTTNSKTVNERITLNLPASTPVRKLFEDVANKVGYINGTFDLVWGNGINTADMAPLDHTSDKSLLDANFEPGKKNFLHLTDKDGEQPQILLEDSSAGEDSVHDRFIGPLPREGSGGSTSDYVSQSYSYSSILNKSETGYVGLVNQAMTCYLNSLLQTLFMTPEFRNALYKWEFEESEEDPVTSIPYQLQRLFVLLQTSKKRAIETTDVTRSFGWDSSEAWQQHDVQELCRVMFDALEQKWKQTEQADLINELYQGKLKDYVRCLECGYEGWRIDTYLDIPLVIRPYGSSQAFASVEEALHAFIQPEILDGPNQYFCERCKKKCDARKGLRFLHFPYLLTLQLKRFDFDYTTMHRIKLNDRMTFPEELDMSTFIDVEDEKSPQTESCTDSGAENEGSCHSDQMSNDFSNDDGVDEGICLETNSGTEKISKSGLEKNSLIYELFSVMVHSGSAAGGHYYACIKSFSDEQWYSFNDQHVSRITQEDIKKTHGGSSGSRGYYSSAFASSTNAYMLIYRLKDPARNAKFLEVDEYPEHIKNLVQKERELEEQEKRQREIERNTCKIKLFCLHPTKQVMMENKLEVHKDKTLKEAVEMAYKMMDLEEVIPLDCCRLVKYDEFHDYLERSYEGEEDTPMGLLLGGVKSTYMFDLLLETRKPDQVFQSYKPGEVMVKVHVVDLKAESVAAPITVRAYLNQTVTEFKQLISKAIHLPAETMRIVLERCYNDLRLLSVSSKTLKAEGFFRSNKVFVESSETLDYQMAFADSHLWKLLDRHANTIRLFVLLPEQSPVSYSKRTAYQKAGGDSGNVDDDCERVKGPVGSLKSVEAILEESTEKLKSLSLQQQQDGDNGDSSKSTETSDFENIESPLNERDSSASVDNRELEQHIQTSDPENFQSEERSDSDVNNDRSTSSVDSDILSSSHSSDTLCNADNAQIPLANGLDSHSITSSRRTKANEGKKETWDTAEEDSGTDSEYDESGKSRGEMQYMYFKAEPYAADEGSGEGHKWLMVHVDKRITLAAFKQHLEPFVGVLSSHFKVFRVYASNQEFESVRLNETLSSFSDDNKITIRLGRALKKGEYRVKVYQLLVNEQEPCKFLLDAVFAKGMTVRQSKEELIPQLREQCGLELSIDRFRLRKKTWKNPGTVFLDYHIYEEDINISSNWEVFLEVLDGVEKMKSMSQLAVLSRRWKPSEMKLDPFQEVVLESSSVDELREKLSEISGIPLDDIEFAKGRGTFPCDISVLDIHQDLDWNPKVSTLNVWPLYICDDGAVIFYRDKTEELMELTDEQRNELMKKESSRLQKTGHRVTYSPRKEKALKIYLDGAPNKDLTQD
Procedure, shortened: as §1

[4] = biological target: T3, USP48 (UniProt Q86UV5)
T3 sequence (whole entry): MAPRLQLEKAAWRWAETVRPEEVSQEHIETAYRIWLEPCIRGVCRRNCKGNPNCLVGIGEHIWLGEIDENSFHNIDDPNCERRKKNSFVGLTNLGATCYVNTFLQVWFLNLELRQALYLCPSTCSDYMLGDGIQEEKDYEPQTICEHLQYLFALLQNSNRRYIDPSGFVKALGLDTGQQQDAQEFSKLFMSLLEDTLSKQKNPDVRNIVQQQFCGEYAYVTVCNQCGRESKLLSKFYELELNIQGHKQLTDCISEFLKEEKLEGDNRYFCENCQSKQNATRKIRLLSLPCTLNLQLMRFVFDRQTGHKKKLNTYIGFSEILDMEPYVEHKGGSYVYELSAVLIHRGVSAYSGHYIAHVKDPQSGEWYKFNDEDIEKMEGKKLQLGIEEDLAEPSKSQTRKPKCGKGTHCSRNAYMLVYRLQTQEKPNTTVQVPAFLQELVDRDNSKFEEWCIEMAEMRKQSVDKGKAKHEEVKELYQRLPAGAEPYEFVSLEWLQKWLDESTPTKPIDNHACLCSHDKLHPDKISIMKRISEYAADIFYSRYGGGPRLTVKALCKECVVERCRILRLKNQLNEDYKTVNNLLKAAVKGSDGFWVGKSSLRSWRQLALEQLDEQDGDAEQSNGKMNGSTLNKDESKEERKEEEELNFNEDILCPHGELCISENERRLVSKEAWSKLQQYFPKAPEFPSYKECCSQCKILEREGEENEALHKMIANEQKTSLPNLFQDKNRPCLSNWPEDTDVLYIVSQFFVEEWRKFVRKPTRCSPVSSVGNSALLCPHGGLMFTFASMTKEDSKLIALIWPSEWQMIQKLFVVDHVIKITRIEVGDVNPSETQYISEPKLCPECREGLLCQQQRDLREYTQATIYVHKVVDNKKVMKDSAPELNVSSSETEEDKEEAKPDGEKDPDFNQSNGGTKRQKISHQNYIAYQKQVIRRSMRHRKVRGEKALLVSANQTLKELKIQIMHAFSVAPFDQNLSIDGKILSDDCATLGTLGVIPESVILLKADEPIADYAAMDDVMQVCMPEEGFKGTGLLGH
Procedure, shortened: as §1

[5] = biological target: T4, USP5 (UniProt P45974)
T4 sequence (whole entry): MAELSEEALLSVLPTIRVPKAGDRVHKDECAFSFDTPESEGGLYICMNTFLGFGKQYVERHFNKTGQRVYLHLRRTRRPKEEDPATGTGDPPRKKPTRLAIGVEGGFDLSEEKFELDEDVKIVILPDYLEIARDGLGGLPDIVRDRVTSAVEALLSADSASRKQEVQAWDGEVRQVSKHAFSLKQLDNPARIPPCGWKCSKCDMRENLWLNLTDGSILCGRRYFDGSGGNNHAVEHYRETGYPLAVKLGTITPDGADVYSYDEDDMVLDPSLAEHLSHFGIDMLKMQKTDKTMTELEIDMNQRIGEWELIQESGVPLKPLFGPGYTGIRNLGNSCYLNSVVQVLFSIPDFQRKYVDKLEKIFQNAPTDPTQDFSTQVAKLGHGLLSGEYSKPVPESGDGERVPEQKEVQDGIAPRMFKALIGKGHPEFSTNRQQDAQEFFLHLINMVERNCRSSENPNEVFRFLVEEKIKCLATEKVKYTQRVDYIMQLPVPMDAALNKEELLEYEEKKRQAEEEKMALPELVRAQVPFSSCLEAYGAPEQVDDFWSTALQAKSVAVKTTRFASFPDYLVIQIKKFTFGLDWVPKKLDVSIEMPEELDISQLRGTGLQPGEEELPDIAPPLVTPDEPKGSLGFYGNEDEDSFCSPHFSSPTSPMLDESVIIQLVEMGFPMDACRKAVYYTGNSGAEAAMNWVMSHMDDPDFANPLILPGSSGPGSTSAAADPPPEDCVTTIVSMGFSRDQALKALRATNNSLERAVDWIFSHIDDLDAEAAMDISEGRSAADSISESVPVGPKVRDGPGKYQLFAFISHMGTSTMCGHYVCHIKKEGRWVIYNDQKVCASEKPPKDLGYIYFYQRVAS
Procedure, shortened: as §1

[6] = biological target: USP54 (UniProt Q70EL1)
Sequence of USP54 (Q70EL1 whole entry): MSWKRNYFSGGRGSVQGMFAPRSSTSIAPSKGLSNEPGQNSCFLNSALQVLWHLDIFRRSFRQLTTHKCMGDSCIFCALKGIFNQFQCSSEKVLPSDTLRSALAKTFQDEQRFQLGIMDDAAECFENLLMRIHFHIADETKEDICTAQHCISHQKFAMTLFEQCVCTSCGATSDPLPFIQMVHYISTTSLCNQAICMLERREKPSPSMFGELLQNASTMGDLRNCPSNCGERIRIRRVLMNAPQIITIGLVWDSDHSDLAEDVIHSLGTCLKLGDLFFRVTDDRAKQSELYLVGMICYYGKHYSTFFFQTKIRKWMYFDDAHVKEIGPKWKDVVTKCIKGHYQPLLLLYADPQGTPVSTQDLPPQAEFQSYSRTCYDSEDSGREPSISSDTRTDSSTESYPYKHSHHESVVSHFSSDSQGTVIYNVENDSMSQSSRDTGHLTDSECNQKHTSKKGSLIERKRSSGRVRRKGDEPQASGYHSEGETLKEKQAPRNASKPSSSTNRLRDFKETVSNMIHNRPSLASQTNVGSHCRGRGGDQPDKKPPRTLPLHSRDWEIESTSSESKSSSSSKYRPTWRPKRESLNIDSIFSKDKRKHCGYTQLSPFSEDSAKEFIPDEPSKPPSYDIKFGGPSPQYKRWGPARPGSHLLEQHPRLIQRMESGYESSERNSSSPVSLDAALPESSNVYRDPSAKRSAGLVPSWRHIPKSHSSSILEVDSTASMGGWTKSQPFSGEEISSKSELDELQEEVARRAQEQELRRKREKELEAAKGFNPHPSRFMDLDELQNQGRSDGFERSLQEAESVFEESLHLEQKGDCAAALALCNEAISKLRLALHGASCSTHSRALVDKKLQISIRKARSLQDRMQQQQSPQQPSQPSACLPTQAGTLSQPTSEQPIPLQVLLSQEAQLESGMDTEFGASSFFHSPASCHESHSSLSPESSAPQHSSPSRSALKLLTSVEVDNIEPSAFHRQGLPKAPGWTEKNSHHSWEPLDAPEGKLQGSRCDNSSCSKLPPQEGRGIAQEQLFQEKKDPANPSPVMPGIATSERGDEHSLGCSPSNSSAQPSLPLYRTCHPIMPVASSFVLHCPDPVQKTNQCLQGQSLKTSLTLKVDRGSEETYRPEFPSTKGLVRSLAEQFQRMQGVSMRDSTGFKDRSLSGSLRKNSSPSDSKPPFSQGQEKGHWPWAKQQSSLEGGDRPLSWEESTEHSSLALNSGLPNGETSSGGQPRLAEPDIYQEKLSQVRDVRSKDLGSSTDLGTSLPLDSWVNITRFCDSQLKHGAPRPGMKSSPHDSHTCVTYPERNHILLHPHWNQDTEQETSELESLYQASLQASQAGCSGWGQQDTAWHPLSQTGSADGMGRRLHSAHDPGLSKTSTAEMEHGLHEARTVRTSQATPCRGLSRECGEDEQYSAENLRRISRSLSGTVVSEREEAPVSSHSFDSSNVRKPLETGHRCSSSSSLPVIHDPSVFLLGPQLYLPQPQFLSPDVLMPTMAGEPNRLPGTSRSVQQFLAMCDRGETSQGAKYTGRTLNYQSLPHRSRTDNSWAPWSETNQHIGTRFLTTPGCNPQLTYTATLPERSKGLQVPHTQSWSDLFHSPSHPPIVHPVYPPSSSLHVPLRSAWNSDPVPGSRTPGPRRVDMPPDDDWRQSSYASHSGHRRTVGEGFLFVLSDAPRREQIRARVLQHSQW
Procedure, shortened: as §1

[7] = biological target: USP7 (UniProt Q93009)
Sequence of USP7 (Q93009 whole entry, looked up): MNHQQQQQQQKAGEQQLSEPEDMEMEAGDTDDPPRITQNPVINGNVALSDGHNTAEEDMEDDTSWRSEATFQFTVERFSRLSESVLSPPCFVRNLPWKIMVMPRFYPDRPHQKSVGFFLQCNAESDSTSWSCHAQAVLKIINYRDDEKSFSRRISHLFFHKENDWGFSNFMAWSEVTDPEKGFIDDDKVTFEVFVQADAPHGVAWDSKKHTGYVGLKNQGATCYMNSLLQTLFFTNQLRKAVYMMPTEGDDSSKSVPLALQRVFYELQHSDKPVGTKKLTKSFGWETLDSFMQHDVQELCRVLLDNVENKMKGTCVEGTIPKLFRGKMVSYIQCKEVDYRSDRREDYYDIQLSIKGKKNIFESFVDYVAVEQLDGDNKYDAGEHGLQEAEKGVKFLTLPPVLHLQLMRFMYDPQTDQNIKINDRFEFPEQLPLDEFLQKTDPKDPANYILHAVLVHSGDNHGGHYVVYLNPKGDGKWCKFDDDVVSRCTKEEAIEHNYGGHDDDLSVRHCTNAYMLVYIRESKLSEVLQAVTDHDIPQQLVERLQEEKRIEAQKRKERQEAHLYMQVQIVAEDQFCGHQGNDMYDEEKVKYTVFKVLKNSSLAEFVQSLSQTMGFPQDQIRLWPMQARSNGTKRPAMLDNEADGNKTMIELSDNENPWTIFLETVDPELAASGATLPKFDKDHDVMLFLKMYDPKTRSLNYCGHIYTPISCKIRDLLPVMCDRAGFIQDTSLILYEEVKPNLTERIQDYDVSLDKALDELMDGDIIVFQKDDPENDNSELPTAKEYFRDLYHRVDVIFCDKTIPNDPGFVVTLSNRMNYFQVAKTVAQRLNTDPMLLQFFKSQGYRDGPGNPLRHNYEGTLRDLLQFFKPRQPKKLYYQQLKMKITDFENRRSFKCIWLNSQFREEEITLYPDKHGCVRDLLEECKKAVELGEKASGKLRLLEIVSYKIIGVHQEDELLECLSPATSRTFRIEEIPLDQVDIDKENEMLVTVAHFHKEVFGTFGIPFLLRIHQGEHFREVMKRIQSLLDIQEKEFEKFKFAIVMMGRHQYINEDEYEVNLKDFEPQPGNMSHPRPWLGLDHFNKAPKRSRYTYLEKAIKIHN
Procedure, shortened: as §1

[8] = biological target: T5, USP8 (UniProt P40818)
T5 sequence (whole entry): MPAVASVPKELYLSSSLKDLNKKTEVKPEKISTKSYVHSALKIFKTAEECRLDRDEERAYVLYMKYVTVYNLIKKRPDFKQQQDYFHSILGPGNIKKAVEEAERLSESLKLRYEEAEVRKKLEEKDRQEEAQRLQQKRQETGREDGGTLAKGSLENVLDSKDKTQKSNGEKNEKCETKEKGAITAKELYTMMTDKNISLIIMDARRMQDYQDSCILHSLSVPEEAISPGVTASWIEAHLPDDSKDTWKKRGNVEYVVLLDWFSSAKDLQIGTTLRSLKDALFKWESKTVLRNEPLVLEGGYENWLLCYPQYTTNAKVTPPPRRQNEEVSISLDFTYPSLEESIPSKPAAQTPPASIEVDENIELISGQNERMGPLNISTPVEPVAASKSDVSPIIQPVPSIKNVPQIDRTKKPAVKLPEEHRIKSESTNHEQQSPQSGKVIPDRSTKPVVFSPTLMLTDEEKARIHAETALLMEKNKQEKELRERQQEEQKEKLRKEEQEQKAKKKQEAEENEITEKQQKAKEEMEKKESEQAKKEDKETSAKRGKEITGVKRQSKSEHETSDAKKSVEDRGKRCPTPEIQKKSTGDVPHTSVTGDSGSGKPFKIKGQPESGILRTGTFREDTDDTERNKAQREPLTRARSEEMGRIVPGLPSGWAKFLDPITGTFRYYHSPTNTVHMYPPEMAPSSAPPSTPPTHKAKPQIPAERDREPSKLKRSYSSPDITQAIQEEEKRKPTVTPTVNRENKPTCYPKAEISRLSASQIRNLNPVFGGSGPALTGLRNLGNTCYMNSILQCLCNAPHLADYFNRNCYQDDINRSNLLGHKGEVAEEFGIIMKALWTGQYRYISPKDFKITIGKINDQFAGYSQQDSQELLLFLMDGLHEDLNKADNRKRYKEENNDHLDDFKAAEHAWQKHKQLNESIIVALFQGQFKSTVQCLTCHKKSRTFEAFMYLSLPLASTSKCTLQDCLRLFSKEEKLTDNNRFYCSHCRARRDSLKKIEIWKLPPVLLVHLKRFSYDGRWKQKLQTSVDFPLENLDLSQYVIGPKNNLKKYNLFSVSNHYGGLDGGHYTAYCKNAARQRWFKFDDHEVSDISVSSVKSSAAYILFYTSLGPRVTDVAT
Procedure, shortened: as §1

[9] = biological target: USP9X (UniProt Q93008)
Procedure, shortened: as §1

[10] = biological target: UniProt O00487
Sequence of UniProt O00487 (O00487 whole entry): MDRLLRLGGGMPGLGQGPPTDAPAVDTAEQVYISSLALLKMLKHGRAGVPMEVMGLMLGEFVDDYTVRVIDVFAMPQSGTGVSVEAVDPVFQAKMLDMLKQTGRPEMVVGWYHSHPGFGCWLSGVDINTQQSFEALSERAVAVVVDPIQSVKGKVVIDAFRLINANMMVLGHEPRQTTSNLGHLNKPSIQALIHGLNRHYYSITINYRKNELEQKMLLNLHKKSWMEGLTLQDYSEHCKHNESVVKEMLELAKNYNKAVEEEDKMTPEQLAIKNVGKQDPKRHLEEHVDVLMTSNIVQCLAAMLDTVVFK
Procedure, shortened: as §1

Measured: log2 ratio of Biotin-Ahx-Ub-VS probe labelling

O=C(CCl)Nc1ccc(F)cc1F
inactive: [1] -0.555 | [2] -0.0216 | [3] -0.211 | [4] -0.0331 | [5] -0.0493 | [6] 0.615 | [7] -0.0738 | [8] -0.257 | [9] -0.218 | [10] -0.099
